Assay results: the supplement of paper PMC8975748
Structures can show the parent of a compound that is named as a salt.

The compounds below were run on Saccharomyces cerevisiae BY4741 SeMeCo community (assay: z-score of subpopulation abundance vs DMSO median, subpopulation auxotrophic for M; higher = larger share of this subpopulation than in DMSO controls). Details: 10 µM; 24 h; SM minimal medium; subpopulation (auxotrophy): M.
Experimental: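 Fluorescent four-plasmid SeMeCo (self-establishing metabolically cooperating S. cerevisiae BY4741 community; plasmids pH-mRuby2, pL-mWasabi, pU-eCFP, pM-TagRFP657) was grown 24 h in minimal SM medium with each Selleck FDA-approved drug at 10 µM in 384-well plates. Cells were fixed and imaged by high-content confocal microscopy. For each auxotrophic subpopulation (and the prototroph), a z-score gives the deviation from the DMSO vehicle-control population median.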
For `CC(C[N+](C)(C)C)OC(N)=O` (stereo not given) [Bethanechol chloride], the “z-score of subpopulation abundance” value was -0.79.
With `NCC[C@H](O)C(=O)N[C@@H]1C[C@H](N)[C@@H](O[C@H]2O[C@H](CN)[C@@H](O)[C@H](O)[C@H]2O)[C@H](O)[C@H]1O[C@H]1O[C@H](CO)[C@@H](O)[C@H](N)[C@H]1O` [Amikacin disulfate] the “z-score of subpopulation abundance” value was -0.8.
`CO/N=C(\C(=O)N[C@@H]1C(=O)N2C(C(=O)O)=CCS[C@H]12)c1csc(N)n1` [Ceftizoxime sodium] was tested, and the “z-score of subpopulation abundance” value was 1.04.
In the case of `CCCCCOc1ccc(-c2ccc(-c3ccc(C(=O)N[C@H]4C[C@@H](O)[C@@H](O)NC(=O)[C@@H]5[C@@H](O)[C@@H](C)CN5C(=O)[C@H]([C@@H](C)O)NC(=O)[C@H]([C@H](O)[C@@H](O)c5ccc(O)cc5)NC(=O)[C@@H]5C[C@@H](O)CN5C(=O)[C@H]([C@@H](C)O)NC4=O)cc3)cc2)cc1`, the “z-score of subpopulation abundance” value is reported as -11.7.
For `C=CCN1CCCC1CNC(=O)c1cc2nn[nH]c2cc1OC` (stereo not given) [Alizapride HCl], the “z-score of subpopulation abundance” value was -0.5.
For `Cc1ncc([N+](=O)[O-])n1CCOC(=O)c1ccccc1` [Metronidazole Benzoate], the “z-score of subpopulation abundance” value was -0.51.
With `O=C(O)CCCCCCCC(=O)O` [Azelaic acid] the “z-score of subpopulation abundance” value was 0.44.
With `Cc1cc(-c2ccc(/N=N/c3ccc4c(S(=O)(=O)O)cc(S(=O)(=O)O)c(N)c4c3O)c(C)c2)ccc1/N=N/c1ccc2c(S(=O)(=O)O)cc(S(=O)(=O)O)c(N)c2c1O` [Evans Blue] the “z-score of subpopulation abundance” value was -14.3.
`O=c1n(CCCN2CCN(c3cccc(Cl)c3)CC2)nc2ccccn12` [Trazodone HCl] was tested, and the “z-score of subpopulation abundance” value was 2.19.
In the case of `CCCN(CCc1cccs1)[C@H]1CCc2c(O)cccc2C1` [Rotigotine], the “z-score of subpopulation abundance” value is reported as 0.93.
In the case of `CC1=C(C(=O)OCCN(Cc2ccccc2)c2ccccc2)C(c2cccc([N+](=O)[O-])c2)C(P2(=O)OCC(C)(C)CO2)=C(C)N1` (stereo not given) [Efonidipine], the “z-score of subpopulation abundance” value is reported as 0.03.
`CN(C)C[C@@H]1CCn2cc(c3ccccc32)C2=C(C(=O)NC2=O)c2cn(c3ccccc23)CCO1` was tested, and the “z-score of subpopulation abundance” value was -0.34.
In the case of `COc1cc(N)c(Cl)cc1C(=O)NC1CCN(CCCOc2ccc(F)cc2)CC1OC` (stereo not given) [Cisapride], the “z-score of subpopulation abundance” value is reported as -1.29.
For `Cc1ccnc(NS(=O)(=O)c2ccc(N)cc2)n1` [Sulfamerazine], the “z-score of subpopulation abundance” value was 1.32.
In the case of `CCCN1C[C@H](C)[C@@H](O)[C@](C)(O)[C@@H](CC)OC(=O)[C@H](C)[C@@H](O[C@H]2C[C@@](C)(OC)[C@@H](O)[C@H](C)O2)[C@H](C)[C@@H](O[C@@H]2O[C@H](C)C[C@H](N(C)C)[C@H]2O)[C@](C)(O)C[C@H]1C` [Gamithromycin], the “z-score of subpopulation abundance” value is reported as -0.59.
`COc1ccc(C(C)=O)c(O)c1` [Paeonol] was tested, and the “z-score of subpopulation abundance” value was -0.69.
For `COc1ccccc1OCC(O)CN1CCN(CC(=O)Nc2c(C)cccc2C)CC1` (stereo not given) [Ranolazine 2HCl], the “z-score of subpopulation abundance” value was -0.08.
For `CC(C)(C)C(=O)C(Oc1ccc(Cl)cc1)n1ccnc1` (stereo not given) [Climbazole], the “z-score of subpopulation abundance” value was 7.09.
With `CO/N=C(\C(=O)N[C@@H]1C(=O)N2C(C(=O)O)=C(CSc3nnnn3C)CS[C@H]12)c1csc(N)n1` [Cefmenoxime hydrochloride] the “z-score of subpopulation abundance” value was 0.36.
`CC(=O)OCC(COC(C)=O)OC(C)=O` [Triacetin] was tested, and the “z-score of subpopulation abundance” value was -0.16.
With `CCCCCCCCCCCCCCCCCCOP(=O)([O-])OC1CC[N+](C)(C)CC1` [Perifosine (KRX-0401)] the “z-score of subpopulation abundance” value was -5.15.
With `O=C(Cn1cnnn1)N[C@@H]1C(=O)N2C(C(=O)O)=C(CSc3nncs3)CS[C@H]12` [Ceftezole sodium] the “z-score of subpopulation abundance” value was 0.01.
With `CN1CCN(CCCN2c3ccccc3Sc3ccc(C(F)(F)F)cc32)CC1` [Trifluoperazine 2HCl] the “z-score of subpopulation abundance” value was -0.02.
For `Cn1nnc(-c2ccc(-c3ccc(N4C[C@H](COP(=O)(O)O)OC4=O)cc3F)cn2)n1` [Tedizolid Phosphate], the “z-score of subpopulation abundance” value was -0.15.
In the case of `NNc1nncc2ccccc12` [Hydralazine HCl], the “z-score of subpopulation abundance” value is reported as -0.11.
In the case of `C[C@@H](O)[C@H]1C(=O)N2C(C(=O)OCOC(=O)C(C)(C)C)=C(SC3CN(C4=NCCS4)C3)[C@H](C)[C@H]12` [Tebipenem Pivoxil], the “z-score of subpopulation abundance” value is reported as -0.17.
With `Clc1ccccc1C(c1ccccc1)(c1ccccc1)n1ccnc1` [Clotrimazole] the “z-score of subpopulation abundance” value was 4.9.
For `C=CCc1ccc(O)c(-c2ccc(O)c(CC=C)c2)c1` [Honokiol], the “z-score of subpopulation abundance” value was -0.54.
In the case of `C[C@]12CC[C@@H]3c4ccc(OS(=O)(=O)O)cc4CC[C@H]3[C@@H]1CCC2=O` [Estropipate], the “z-score of subpopulation abundance” value is reported as 0.08.
With `O=C1C(CC[S+]([O-])c2ccccc2)C(=O)N(c2ccccc2)N1c1ccccc1` (racemic) [(+/-)-Sulfinpyrazone] the “z-score of subpopulation abundance” value was -0.48.
In the case of `CCOC(=O)c1c(CSc2ccccc2)n(C)c2cc(Br)c(O)c(CN(C)C)c12` [Arbidol HCl], the “z-score of subpopulation abundance” value is reported as 0.41.
`OC(CCCN1CCCCC1)(c1ccccc1)c1ccccc1` [Diphenidol HCl] was tested, and the “z-score of subpopulation abundance” value was 0.98.
`NC(=O)Cc1cccc(C(=O)c2ccccc2)c1N` [Nepafenac] was tested, and the “z-score of subpopulation abundance” value was 0.62.
With `CO/N=C(\C(=O)N[C@@H]1C(=O)N2C(C(=O)OCOC(=O)C(C)(C)C)=C(/C=C\c3scnc3C)CS[C@H]12)c1csc(N)n1` [Cefditoren Pivoxil] the “z-score of subpopulation abundance” value was 0.2.
For `COc1ccc(C2CNC(=O)C2)cc1OC1CCCC1` (stereo not given) [Rolipram], the “z-score of subpopulation abundance” value was 0.33.
In the case of `NC12CC3CC(CC(C3)C1)C2` [Amantadine HCl], the “z-score of subpopulation abundance” value is reported as 0.52.
In the case of `Clc1ccc(C(Cn2ccnc2)OCc2csc3c(Cl)cccc23)c(Cl)c1` (stereo not given) [Sertaconazole nitrate], the “z-score of subpopulation abundance” value is reported as -9.36.
With `CCN(CC)CCOc1ccc2c(c1)C(=O)c1cc(OCCN(CC)CC)ccc1-2` [Tilorone dihydrochloride] the “z-score of subpopulation abundance” value was -1.12.
`C[C@@H]1C/C=C/C=C/C=C/C=C/[C@H](O[C@@H]2O[C@H](C)[C@@H](O)[C@H](N)[C@@H]2O)C[C@@H]2O[C@](O)(C[C@@H](O)C[C@H]3O[C@@H]3/C=C/C(=O)O1)C[C@H](O)[C@H]2C(=O)O` [Natamycin] was tested, and the “z-score of subpopulation abundance” value was -8.99.
For `O=C(O)Cc1ccccc1Nc1c(Cl)cccc1Cl` [Diclofenac Diethylamine], the “z-score of subpopulation abundance” value was -0.07.
